According to the OligoGym collection:
Also: reference of the scale not given here.

These sequences were tested against CNGB1 (assay: pooled miR-30 sensor sort-seq; sequence = guide strand). Conditions: shRNA.
For TTCTTGCACACATAGTCGTTGG, the sensor-assay potency score (higher = more potent) was -0.837.
In the case of TAAGCTGGAACCACCTCTGTAC, the sensor-assay potency score (higher = more potent) was 0.05.
TTGTCCGTAATGATGTCCCCGC showed a sensor-assay potency score (higher = more potent) of -0.775.
With TGCGGTAGTAGGTCTGTCCGGC the sensor-assay potency score (higher = more potent) was 0.228.
For TGGGCTGGTACTGACATCCTGG, the sensor-assay potency score (higher = more potent) was -0.698.
TTTGCTAACGATGTTGTAGTTC gave a sensor-assay potency score (higher = more potent) of 0.184.
Work on TAGTAGGTCTGTCCGGCGGTGG yielded a sensor-assay potency score (higher = more potent) of -0.909.
Work on TTGGGTTCATCTGTGCACCCTG yielded a sensor-assay potency score (higher = more potent) of 0.488.
TTGACGTCTTGCGAGCTCTTGG was tested, and the sensor-assay potency score (higher = more potent) was -0.581.

What follows are sequences tested against CNN2 in the same assay as above. Conditions: shRNA.
TTGGACAGGTTTTCTAGCTGGT gave a sensor-assay potency score (higher = more potent) of 0.325.
TGGCTGGCACACTTGTTCGTGC showed a sensor-assay potency score (higher = more potent) of -1.46.
In the case of TTGCGTTTGGTCCACAGTCGTA, the sensor-assay potency score (higher = more potent) was -1.13.
In the case of TTGGTATCATAGATGTGCCGCC, the sensor-assay potency score (higher = more potent) was -0.285.
With TTGTCGGTTCCCAGCTTGGTAT the sensor-assay potency score (higher = more potent) was -1.75.
TATTTCACATTATCTCACGGAG gave a sensor-assay potency score (higher = more potent) of -0.296.
TTGATGAAGTTGGACAGGTTTT showed a sensor-assay potency score (higher = more potent) of -0.865.
For TTGGACAGGAGCCGGTTCTTGA, the sensor-assay potency score (higher = more potent) was -0.733.
Work on TCATATTTGGACAGGAGCCGGT yielded a sensor-assay potency score (higher = more potent) of -0.85.
With TAGCACTCTCTCCACTGTCCTT the sensor-assay potency score (higher = more potent) was -0.91.
In the case of AATACTTCCTGAAACTTGCGGG, the sensor-assay potency score (higher = more potent) was 0.259.
Work on TTGGGGTCATATATCTGCCGGC yielded a sensor-assay potency score (higher = more potent) of -0.73.
TAGCTTGTTCATGAGTGTGCAT gave a sensor-assay potency score (higher = more potent) of -0.436.
Sequence TCTGTTGGTCTGAAGGTCCTAG has a sensor-assay potency score (higher = more potent) of 0.303.
TGTAGCTTGTTCATGAGTGTGC gave a sensor-assay potency score (higher = more potent) of 0.544.
TGTCACACTTGTCGGTTCCCAG showed a sensor-assay potency score (higher = more potent) of -0.793.
For TAGAGATGCCTTCTCGTGCCGT, the sensor-assay potency score (higher = more potent) was -0.0875.
Sequence TTCTTTTGTGAATACTTCCTGA has a sensor-assay potency score (higher = more potent) of -0.256.
TAAGATAGTTCCATCCTTCAGG was tested, and the sensor-assay potency score (higher = more potent) was -0.219.
TAGCTGGTGCCAGTTCTGCATG was tested, and the sensor-assay potency score (higher = more potent) was -1.58.
In the case of TTGACTGGCAGCACTGAACGGG, the sensor-assay potency score (higher = more potent) was -0.107.
In the case of TTTCTTTTGTGAATACTTCCTG, the sensor-assay potency score (higher = more potent) was 0.659.
ATGAGTGTGCATAAGATAGTTC showed a sensor-assay potency score (higher = more potent) of -0.603.
For TCATAGAGATGCCTTCTCGTGC, the sensor-assay potency score (higher = more potent) was -0.57.

These sequences were tested against CNOT1 in the same assay as above. Conditions: shRNA.
TTCCTTTAGCTCTTCAACCTTT showed a sensor-assay potency score (higher = more potent) of -0.326.
In the case of TTGAAATCCAGGATGGTCCAGT, the sensor-assay potency score (higher = more potent) was 0.513.
TACAGTTAAATACTTCTCGTTC gave a sensor-assay potency score (higher = more potent) of -0.0593.
Sequence TAGGTGAAGATCATACTGCTGC has a sensor-assay potency score (higher = more potent) of 0.544.
With TTATATGTAACTCTTTATCAGG the sensor-assay potency score (higher = more potent) was -0.895.
For TATCTCTTTACTAAAGTGCTGG, the sensor-assay potency score (higher = more potent) was -0.169.
For TAACTTTAAGTCATGCTCCTGA, the sensor-assay potency score (higher = more potent) was 0.328.
